Source: PubChem BioAssay
D3 ag: qHTS of D3 Dopamine Receptor Agonist: qHTS. D3R DiscoveRx beta-arrestin cells, luminescence, 90 min. D(3) dopamine receptor (Homo sapiens), P35462. AID 652048, 2013. hit rate 0.58% among 410,000. max activation, %; in the data active means max activation above about 30%
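Cells at 1500/well, incubated overnight, then treated with pinned compounds (dopamine as control) for 90 min at 37 degrees C. DiscoveRx reagent added for 30 - 60 minutes at room temperature; luminescence read.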
D1 ag: Allosteric Agonists of the Human D1 Dopamine Receptor: qHTS | D(1A) dopamine receptor (Homo sapiens), P21728 | HEK293 T-REx D1 cells, calcium flux, agonist mode | activation, % at 2 µM | hit rate 1% among 360,000 | AID 504660, 2011; in the data active means activation above about 30%
Target sequence (P21728 whole entry, looked up): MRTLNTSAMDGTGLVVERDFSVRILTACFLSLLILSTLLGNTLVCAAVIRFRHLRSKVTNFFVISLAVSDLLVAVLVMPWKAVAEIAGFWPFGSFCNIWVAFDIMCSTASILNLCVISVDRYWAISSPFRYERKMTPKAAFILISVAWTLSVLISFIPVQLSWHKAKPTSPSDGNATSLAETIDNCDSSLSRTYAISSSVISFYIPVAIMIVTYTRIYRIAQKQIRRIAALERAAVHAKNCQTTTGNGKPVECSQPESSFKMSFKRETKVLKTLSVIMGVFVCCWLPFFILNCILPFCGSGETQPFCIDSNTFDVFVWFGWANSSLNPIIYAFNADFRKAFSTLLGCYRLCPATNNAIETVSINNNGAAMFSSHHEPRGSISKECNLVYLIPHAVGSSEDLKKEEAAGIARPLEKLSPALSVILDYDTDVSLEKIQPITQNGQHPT
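Agonism was scored from calcium flux recorded over 180 s (1 read/s) after pintool compound addition, following a 10-cycle baseline. Cells were inducible force-coupled HEK293 TREx D1, plated overnight at 30 C and loaded with no-wash calcium dye.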
D1 antagonist: Antagonist of Human D 1 Dopamine Receptor: qHTS | D(1A) dopamine receptor (Homo sapiens), P21728 | HEK293 TREx D1 cells, calcium flux, dopamine EC80; stronger effect = lower value | activity change, negative = inhibition, % at 10 µM | hit rate 3.2% among 360,000 | AID 504652, 2011; in the data active means activity change below about -30%
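Antagonism measured as reduced calcium response to an EC80 dopamine addition following 180 s compound pre-read; cells were inducible HEK293 Trex D1 plated overnight at 30 C, read kinetically at 1 cycle/sec.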
D3 antag: qHTS of D3 Dopamine Receptor Antagonist: qHTS; max response, negative = inhibition, %; AID 652054, 2013; hit rate 2.5% among 360,000; D3R cells, DiscoveRx beta-arrestin luminescence, antagonist mode; stronger effect = lower value; D(3) dopamine receptor (Homo sapiens), P35462; in the data active means max response below about -50%; inconclusive means no clear call, values can overlap the other calls
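Cells expressing the human receptor were seeded at 1500 cells/well, incubated overnight at 37 degrees C in 5% CO2, then exposed to library compounds with dopamine controls for 90 minutes at 37 degrees C before luminescent detection.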
D1 PAM: Potentiators of Human D1 Dopamine Receptor: qHTS | D(1A) dopamine receptor (Homo sapiens), P21728 | hit rate 0.036% among 360,000 | HEK293 TREx D1 cells, calcium flux, dopamine EC20 potentiation | potentiation, % at 10 µM; in the data active means potentiation above about 30%
Each line names hits and unclear results; the compound was inactive in the other large screens. Sampled rows, rich in hits. Any-hit rate of the full collection: about 6.1%.

CCCOc1ccc(F)cc1-c1cc(C(=O)NC2CCCCC2)[nH]n1	D3 antag -102 (no result: D1 ag, D1 antagonist, D1 PAM)
N#Cc1nc(Nc2ccc(Br)cc2)nc(NC2CCCC2)n1	none (no result: D3 ag, D3 antag)
Cc1ccc2c(c1)C1CN(C)CCC1N2Sc1ccccc1[N+](=O)[O-] (centres undefined)	D1 antagonist -95, D3 antag inconclusive
CCN(CC)c1ccc(/C=C(\C#N)C(=O)NCc2ccco2)cc1	D1 ag 48 (no result: D3 ag, D3 antag)
Cc1ccc(-c2noc(Cn3nc(C(=O)O)c4ccccc4c3=O)n2)cc1	none
Cc1c(OCC(=O)N[C@@H](Cc2ccccc2)C(=O)O)ccc2c1oc(=O)c1ccccc12	D3 ag 31.0
O=C(c1ccccc1)N1CCCC(C(=O)N2CCN(c3ccccc3)CC2)C1 (centres undefined)	none
O=C(Cn1c(SCC(=O)Nc2ccc(F)cc2)nc2ccccc21)NCc1ccccc1Cl	D1 ag 32.7 (no result: D3 antag)
COc1ccc(OCCCn2c(=O)oc3ccc(C)cc32)cc1	D1 ag 73, D1 antagonist -32 (no result: D3 antag)
N#CC1=C2SCN(Cc3ccco3)CN2C(=O)CC1c1c(F)cccc1Cl (centres undefined)	none
O=C(O)c1cc(-c2ccc(/C=c3\sc4nc5ccc(Br)cc5n4c3=O)o2)ccc1Cl	D1 ag 36 (no result: D3 ag, D3 antag)
CCOc1cccc(-c2cc(C(=O)Nc3ccon3)c3ccccc3n2)c1	none
CN(C)CCOC(=O)C12CC3(C)CC(C)(CC(C)(C3)C1)C2	D3 antag -84
C[C@H](NC(=O)c1nc[nH]c1C(=O)N[C@@H](CCCCNC(=O)OC(C)(C)C)C(=O)OC(C)(C)C)C(=O)OCc1ccccc1	none
C=CCn1c(=O)n([C@@H]2O[C@H](CO)[C@@H](O)[C@H]2O)c2nc(N)[nH]c(=O)c21	none (no result: D1 ag, D1 antagonist, D3 antag, D1 PAM)
CCCCOC(=O)CSc1nnc(-c2ccc(Cl)cc2Cl)o1	D3 antag -52
COC(=O)c1sccc1NC(=O)c1c(F)c(F)c(F)c(F)c1F	none (no result: D1 ag, D1 antagonist, D1 PAM)
Cc1ccc(S(=O)(=O)NCCCC(=O)O)cc1	D1 antagonist -32
CCN(CC)C(=O)c1cn(CCC#N)nc1-c1ccc2ccccc2c1	none
Cc1nnc(SCC(=O)Nc2ccccc2C(=O)NC2CC2)s1	none
Cc1c(NC(=O)c2ccc(Cl)cc2)cc(C(C)C)c(O)c1S(=O)(=O)c1ccc(Cl)cc1	none (no result: D3 antag)
CCOC(=O)N1CCN(S(=O)(=O)c2ccc(C(=O)N(CCN(C)C)c3nc4ccc(Cl)cc4s3)cc2)CC1	D1 antagonist -33.4, D3 antag inconclusive
O=C(NC1CCCC1)N[C@@H]1CC[C@@H](CC(=O)N2CCOCC2)O[C@@H]1CO	none (no result: D1 ag, D1 antagonist, D1 PAM)
CC(C)(C)n1nnnc1C(c1ccccc1OC(F)(F)F)N1CCN(C/C=C/c2ccccc2)CC1 (centres undefined)	none (no result: D1 ag, D1 antagonist, D1 PAM)
Cc1ccc(C)c(Nc2nc3ccc(C)cc3n3cnnc23)c1	none
CCOc1cc(/C=C/C(=O)Nc2ccc(C(=O)NCCN(CC)CC)cc2)ccc1OCC(C)C	D1 antagonist -41.0
CCc1nc2c(OCCC3CCCCC3)cccn2c1N(C)C(=O)CC(C)C	none (no result: D1 ag, D1 antagonist, D1 PAM)
Cc1nn(C)c2c1c(C(F)(F)F)cc(=O)n2CC(=O)N1CCCCC1	none (no result: D3 antag)
COc1ccc(OC)c(NC(=O)c2nnn(Cc3ccccc3C)c2N)c1	D1 antagonist -52
CCOC(=O)C1CCN(C(=O)CSc2n[nH]c(-c3ccccc3)n2)CC1	none (no result: D3 antag)
Cc1nn(Cc2c(F)c(F)c(F)c(F)c2F)c(C)c1NC(=O)c1ccc(COc2ccccc2Cl)cc1	D1 antagonist -34
O=C1c2ccccc2C(=O)N1CCC#Cc1ccc2cc(CCCO)oc(=O)c2c1	D3 ag 33 (no result: D1 ag, D1 antagonist, D1 PAM)
COC[C@H]1CCCN1c1ccc2c(c1)O[C@@H](COCc1ccccc1)CN([C@H](C)c1ccccc1)S2(=O)=O	none (no result: D1 ag, D1 antagonist, D1 PAM)
O=C(CSC1CC(=O)N(CCc2ccccc2)C1=O)Nc1ccc(Br)cc1 (centres undefined)	none
C[C@H](CO)N1C[C@H](C)[C@@H](CN(C)S(=O)(=O)c2cccs2)Oc2c(NC(=O)NC3CCCCC3)cccc2C1=O	none (no result: D1 ag, D1 antagonist, D1 PAM)
O=C(NNc1ncc(C(F)(F)F)cc1Cl)c1c(Cl)cccc1Cl	D3 antag -70.2
Cc1ccc(NCc2cccn2-c2nnc(N3CCC(C(=O)NCCc4ccccc4)CC3)s2)cc1	none (no result: D3 antag)
O=C(C1CCN(S(=O)(=O)c2cccc3cccnc23)CC1)N1CCn2c1nc1ccccc12	D3 antag -184 (no result: D1 PAM)
CCCCNC(=S)Nc1cc(S(=O)(=O)N2CCCCC2)ccc1C	D1 antagonist -37
CC1CCN(C(=O)c2[nH]cnc2C(=O)N[C@@H](C)C(=O)OC(C)(C)C)CC1	D3 antag -52
Cc1ccc(C(=O)Nc2nnc([C@H]3C[C@H](O)[C@@H](CO)O3)s2)cc1	D3 antag -77 (no result: D1 ag, D1 antagonist, D1 PAM)
O=C(c1cccc(C(F)(F)F)c1)N1CCCCCC1	D1 antagonist -56
N/C(=N\OC(=O)CCCN1C(=O)c2ccccc2C1=O)c1ccccn1	none
COc1ccc(C)cc1NC(=O)c1cc(S(=O)(=O)N2CCC(C)CC2)ccc1F	none (no result: D3 antag)
CC(C)(C)c1ccc(C(=O)CC(=O)c2cc(Cl)ccc2O)cc1	D3 antag -57
O=C(Nc1cccnc1)c1cc2c(s1)-c1ccccc1OC2	D1 antagonist -46
COc1ccc(C(=O)CCC(=O)N2CCN(c3ccccc3)CC2)cc1	none
CC1=C(C(=O)NCc2cccc(Br)c2)C2(CCCCC2)OC1=O	none (no result: D3 antag)
NC(=O)c1c(-c2cccs2)csc1N	D3 antag -54
CSc1ccc(/C=N/n2c(Cc3ccc(Br)cc3)n[nH]c2=S)cc1	D3 antag inconclusive
COc1ccccc1CNC(=O)c1ccc(C)c(-n2cnc3cccnc32)c1	none (no result: D3 antag)
COc1cccc(N2C(=O)C(CC(=O)Nc3cccc(F)c3)N(C(C)C)C2=O)c1 (centres undefined)	none (no result: D3 antag)
CCn1c(SCC(=O)N/N=C/C=C\c2ccccc2[N+](=O)[O-])nnc1-c1ccccc1	D1 antagonist -57
COc1ccc2[nH]c3c(c2c1)CCN1C(=O)C(CC(=O)NCCC2=CCCCC2)C[C@H](C(=O)N(C(C)C)C(C)C)[C@@]31C (some centres undefined)	D3 ag 30.5 (no result: D1 ag, D1 antagonist, D1 PAM)
CN(Cc1ccccc1)Cc1cc(=O)oc2ccccc12	none (no result: D1 ag, D1 antagonist, D1 PAM)
CC(=O)N1CCN(S(=O)(=O)c2cccc(C(=O)OCC(=O)Nc3c(Cl)cccc3C(F)(F)F)c2)CC1	none (no result: D1 ag, D1 antagonist, D1 PAM)
Cc1ccccc1OCCCCc1c(C)n[nH]c1C	none
CN(C)c1ccc(CNCCC(Cc2ccccc2)c2ccco2)cc1 (centres undefined)	D1 ag 47
CCOC(=O)C1=C(O)C(=O)N(c2ccc(S(N)(=O)=O)cc2)C1c1ccc(Cl)cc1 (centres undefined)	D1 antagonist -38
CCc1nnc(NC(=O)CCC(=O)N2CCN(CCOc3ccc(C)cc3)CC2)s1	D3 ag 45
Cc1c(Br)cccc1NC(=O)C1(C)CCN1C(C)C (centres undefined)	none (no result: D1 ag, D1 antagonist, D1 PAM)
O=C(O)c1cc2cccc(S(=O)(=O)N3CCCCC3)c2cc1O	D3 ag 30
CCOc1cc(C(=O)Nc2ccc(S(=O)(=O)Nc3cc(C)on3)cc2)cc(OCC)c1OCC	none
O=[N+]([O-])c1ccc(N2CCN(Cc3ccccc3)CC2)c2c1no[n+]2[O-]	D3 antag -74.0 (no result: D1 ag, D1 antagonist, D1 PAM)
COc1cc2c(C(=O)N3CCN(c4cccc(Cl)c4)CC3)cn(C)c(=O)c2cc1OC	none
Cc1ccc(CCNC(=O)c2ccc(NC(=O)N3CCSc4ccccc43)cc2)cc1	none (no result: D3 antag)
O=C(O)c1cccc(N2C(=O)c3cc([N+](=O)[O-])cc4cc([N+](=O)[O-])cc(c34)C2=O)c1	D3 antag -58
CC1CC(C)CN(CCCNC(=O)c2cc3c(=O)[nH]c4ccccc4c3n2C)C1 (centres undefined)	D3 antag -64.5
O=c1c2cnn(-c3ccccc3)c2ncn1Cc1cccnc1	none
